In PubChem BioAssay AID1565 (Sanford-Burnham Center for Chemical Genomics, 2009):
Hit rate of the full screen: of about 290,000 compounds, about 3,200 (1.1%) were called active. Cut-off read from the data, not from the text of the source: active = inhibition above about 60%; inactive = the rest. This excerpt belongs to a sample that is enriched for actives.

target: Phosphoethanolamine/phosphocholine phosphatase (Homo sapiens) (UniProt Q8TCT1); test: PubChem AID 1565; conditions: recombinant PHOSPHO1, absorbance phosphatase assay; at 13.3 µM; stronger effect = higher value
Sequence (Q8TCT1 whole entry, looked up): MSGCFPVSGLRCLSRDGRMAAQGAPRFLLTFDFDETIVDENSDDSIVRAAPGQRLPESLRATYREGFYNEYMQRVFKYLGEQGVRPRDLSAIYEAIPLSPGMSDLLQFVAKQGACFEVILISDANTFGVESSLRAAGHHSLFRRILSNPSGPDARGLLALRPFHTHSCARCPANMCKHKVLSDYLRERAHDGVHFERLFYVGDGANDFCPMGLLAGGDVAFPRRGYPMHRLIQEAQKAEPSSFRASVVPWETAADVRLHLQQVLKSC

Row | SMILES | inhibition
1 | NC(=O)COc1ccc2c3c(c(=O)oc2c1)CCCCC3 | 18% (inactive)
2 | Cn1c(-c2sccc2OCc2cccc(C(F)(F)F)c2)n[nH]c1=S | 36.7% (inactive)
3 | O=C(COc1ccc(Cl)cc1Cl)N/N=C/c1ccccn1 | 61% (active)
4 | Cc1cccnc1CCNC(=O)C1CCC(=O)N(Cc2cccc(F)c2)C1 (centres undefined) | 24% (inactive)
5 | Nc1ccc(-c2nnc(-c3ccc(-c4ccccc4)cc3)o2)cc1 | 71.5% (active)
6 | Cc1cccc(NS(=O)(=O)c2ccc(C(=O)NCC(C)(C)N3CCOCC3)cc2)c1C | 65.4% (active)
7 | CC(C)(CNC(=O)c1ccc(Cl)c(S(=O)(=O)N2CCc3ccccc3C2)c1)N1CCOCC1 | 38.5% (inactive)
8 | O=C(CCc1nnc2ccc(NCc3ccco3)nn12)Nc1cc(F)ccc1F | 19.9% (inactive)
9 | COc1cc(NC(=O)CN(C)S(=O)(=O)c2ccc3nc(C)sc3c2)cc(OC)c1 | -3% (inactive)
10 | CCCCCN(C(=O)CCC(=O)OCC(=O)NCc1ccc(OC)cc1)c1c(N)n(CCCC)c(=O)[nH]c1=O | 36.6% (inactive)
11 | CC(=O)c1cc(C#N)c(N2CCCCC2)nc1C | 1.5% (inactive)
12 | CCOC(=O)C1=NN(c2ccc(Cl)cc2)/C(=C/C2=NCCc3cc(OC)c(OC)cc32)S1 | 63.1% (active)
13 | Clc1cccc(N=C2NN=C(c3ccc4c(c3)OCCO4)CS2)c1 | 78% (active)
14 | Cc1nn(CCCC(=O)NCc2ccccc2Cl)c(=O)c2nccn12 | 35.7% (inactive)
15 | CCCCCCC(=O)Nc1nc(C)c(-c2csc(Nc3cccc(OC)c3)n2)s1 | 104% (active)
16 | COc1ccccc1C(=O)N1C(CC(=O)Nc2ccccc2C)C(=O)NC2CCCCC21 (centres undefined) | 17.1% (inactive)
17 | Cc1ccc(NC(=O)C2CCN(S(=O)(=O)c3ccc4c(c3)NC(=O)CO4)CC2)cc1C | 26.1% (inactive)
18 | CCCCn1c(SCC(=O)NCC2CCCO2)nc2ccc(N3CCOCC3)cc2c1=O (centres undefined) | -6.7% (inactive)
19 | O=C(NC(c1ccccc1)c1ccccc1)N1CCN(CCO)CC1 | -22.1% (inactive)
20 | COc1ccc(Cc2n[nH]c(=S)n2NC(=O)Nc2ccc(C)cc2)cc1 | 36.2% (inactive)
21 | O=C(c1ccc(CS(=O)(=O)c2ccccc2)o1)N1CCN(c2ccccc2)CC1 | 2.1% (inactive)
22 | O=C(c1ccc(S(=O)(=O)N2CCOCC2)cc1)N1CCN(c2ccccc2)CC1 | 7.1% (inactive)

Row | SMILES | inhibition
23 | COc1cc(CC(=O)NCc2cccs2)cc(OC)c1OC | 1% (inactive)
24 | CCc1nnc(NC(=O)CSCc2cc(=O)n3cc(C)sc3n2)s1 | 6.8% (inactive)
25 | COc1cccc(C(=O)Nc2nnc(S(=O)(=O)N(C)c3ccccc3)s2)c1 | 41.2% (inactive)
26 | C=CCn1c(SCc2cc(C(=O)OC)c(C)o2)nnc1-c1ccncc1 | 86.5% (active)
27 | CCCCCC(O)(CCN1CCCCC1)c1ccccc1 (centres undefined) | 43.7% (inactive)
28 | FC(F)(F)c1cccc(Cc2noc(CN3CCC(N4CCCCC4)CC3)n2)c1 | 51.8% (inactive)
29 | CCOc1ccc(-c2n[nH]c(=S)n2/N=C/c2cc3c(cc2[N+](=O)[O-])OCO3)cc1 | 57.5% (inactive)
30 | COc1ccc(CN2CCC(n3nccc3NC(=O)CCCc3ccccc3)CC2)cc1C | 37.7% (inactive)
31 | O=C(NCc1ccc(Cl)cc1)c1cc2c(nc3sccn32)s1 | 66.1% (active)
32 | COc1cc(/C=C2\SC(=S)N(Nc3ncc(C(F)(F)F)cc3Cl)C2=O)cc(OC)c1OC | 71.2% (active)
33 | CCOCCCN(C)C1CCN(C(=O)c2oc3ccccc3c2NC(=O)Cc2cccc([N+](=O)[O-])c2)CC1 | 16.9% (inactive)
34 | C=CCn1c(CNS(=O)(=O)c2ccc(Br)cc2)nnc1SC | 38.1% (inactive)
35 | Cc1nc2sc(C(c3ccco3)N3CCOCC3)c(O)n2n1 (centres undefined) | -2.3% (inactive)
36 | O=C(CSc1nnnn1C1CCCC1)N1CCCCC1 | 30.7% (inactive)
37 | COc1ccc(C(=O)NC2CC2)cc1OC1CCN(Cc2ccc(SC)cc2)CC1 | 27.3% (inactive)
38 | COC(=O)c1ccc(NC(=O)CSc2nc(N)c(NC(=O)c3ccc(Br)o3)c(=O)[nH]2)cc1 | 42.8% (inactive)
39 | COc1ccc(CNC(=O)C(NS(=O)(=O)c2cccc3nsnc23)C(C)C)cc1 (centres undefined) | 59.8% (inactive)
40 | Cc1ccc(N(C(=O)CNC(=O)c2ccco2)C(C(=O)NC2CCCC2)c2ccncc2)cc1 (centres undefined) | 43.5% (inactive)
41 | C=CCn1c(SCC(=O)Nc2nc3ccccc3s2)nnc1-c1ccccc1O | -17.5% (inactive)
42 | O=C(CN1CCN(C/C=C/c2ccccc2)CC1)Nc1ccc(F)cc1F | 35.8% (inactive)
43 | Cc1ccc(OCC(=O)NCCCNC(=O)c2ccco2)cc1C | 16% (inactive)
44 | CCOc1ccc(C(=O)COC(=O)c2ccc(-n3cnnn3)cc2)cc1 | 13.7% (inactive)

Row | SMILES | inhibition
45 | CCn1c(COc2ccccc2)nnc1SCC(=O)NCc1ccco1 | 19.2% (inactive)
46 | Cc1c(NC(=O)c2coc(=O)c(Br)c2)c(=O)n(-c2ccccc2)n1C | -69.6% (inactive)
47 | COc1cccc(C(=O)N/N=C(\C)c2cccc(NC(=O)c3ccc(F)cc3)c2)c1OC | 65.8% (active)
48 | CCOc1ccc(NC(=O)C(C)N2C(=O)c3ccccc3C2=O)cc1 (centres undefined) | 24.3% (inactive)
49 | CN(NS(=O)(=O)c1cccs1)c1ncc(C(F)(F)F)cc1Cl | 33.5% (inactive)
50 | CC(C)C[C@H](NC(=O)N1CC(=O)Nc2ccccc21)C(=O)N[C@H](Cc1ccccc1)C(=O)O | 33.8% (inactive)
51 | CCCC(=O)N1CCN(c2nnc(-c3ccc(C)cc3)c3ccccc23)CC1 | 30.8% (inactive)
52 | O=C1/C(=C/c2ccc(F)cc2)SC(=S)N1CCCC(=O)N1CCCCC1CCO (centres undefined) | 38.5% (inactive)
53 | COc1cc2[nH]c(=S)n(Cc3ccc(C)o3)c(=O)c2cc1OC | 69.6% (active)
54 | CCCCSc1nnc(-c2ccc(C)cc2)o1 | 1.3% (inactive)
55 | CC(=O)Oc1ccc2c(=O)oc(-c3ccc([N+](=O)[O-])cc3)nc2c1 | 35.6% (inactive)
56 | CCOc1cc(C(=S)N2CCOCC2)ccc1OS(=O)(=O)c1ccc(Br)cc1 | 8.5% (inactive)
57 | CCCc1c(C(=O)Nc2ccc(F)cc2)cnn1-c1ccccc1 | 41.2% (inactive)
58 | COc1cc(-c2n[nH]c(=S)n2Cc2ccccc2)cc(OC)c1OC | -91.1% (inactive)
59 | Cn1c(-c2sc3cc(C(F)(F)F)cnc3c2-c2ccccc2)n[nH]c1=S | 96.2% (active)
60 | COc1cccc(NC(=O)CCc2nnc3ccc(N4CCC(C)CC4)nn23)c1 | -8.3% (inactive)
61 | S=c1[nH]cc(-c2ccc(Cl)cc2)n1-c1ccccc1 | 69.5% (active)
62 | Cc1cc(C)n2nc(C(=O)NC(C)(C)C)nc2n1 | 27% (inactive)
63 | Cc1ccc(C)c(NC(=S)NNC(=S)Nc2ccc(C(C)C)cc2)c1 | -6.1% (inactive)
64 | COc1cccc(CNC(=O)c2nnn(CC(=O)Nc3cc(C)ccc3C)c2N)c1 | 37.5% (inactive)
